Screening results: PubChem, National Center for Advancing Translational Sciences (NCATS)
A selection: hits, their analogues and other compounds. The true share with any hit is near 4.2%.
PLK1 PBD inh: blocks phosphopeptide binding to human PLK1 polo-box domain. Potency, µM, for the others: max response, negative = inhibition, most hits filed as inhibitors. Plk1 PBD binding of FITC phosphopeptide, fluorescence polarization. 360,000 compounds, 2.8% hits; note: potency is the fitted concentration of half-maximal effect; series mostly up to about 57 µM; nearly all actives have a fitted effect of over 65% in size
Target sequence (P53350 whole entry, looked up, the tested form may be a part): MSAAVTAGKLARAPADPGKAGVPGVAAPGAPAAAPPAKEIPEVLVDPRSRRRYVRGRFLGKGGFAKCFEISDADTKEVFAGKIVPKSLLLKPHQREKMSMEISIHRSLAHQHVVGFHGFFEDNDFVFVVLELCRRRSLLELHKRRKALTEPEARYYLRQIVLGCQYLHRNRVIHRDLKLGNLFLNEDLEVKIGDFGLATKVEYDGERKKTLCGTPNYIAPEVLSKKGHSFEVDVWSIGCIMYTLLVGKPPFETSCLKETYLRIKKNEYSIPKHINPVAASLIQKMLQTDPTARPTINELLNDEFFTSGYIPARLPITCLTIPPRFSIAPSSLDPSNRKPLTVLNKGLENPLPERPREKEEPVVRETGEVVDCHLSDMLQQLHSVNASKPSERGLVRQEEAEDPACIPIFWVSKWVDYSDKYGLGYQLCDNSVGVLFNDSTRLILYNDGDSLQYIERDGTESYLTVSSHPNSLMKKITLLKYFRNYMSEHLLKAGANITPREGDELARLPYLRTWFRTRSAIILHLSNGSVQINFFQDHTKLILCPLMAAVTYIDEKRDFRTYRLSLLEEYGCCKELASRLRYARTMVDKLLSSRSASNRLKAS
Sfp inh: inhibitors of Bacillus subtilis Sfp phosphopantetheinyl transferase | Q9F4F7 | Biochemical Sfp PPTase activity, qHTS | Potency, µM, without a hit: largest response in the series, negative = inhibition, most hits filed as inhibitors | 310,000 compounds, 3.5% hits;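 note: the enzyme is Sfp with the accession as filed and its product quenches rhodamine fluorescence; potency is the fitted concentration of half-maximal effect; 0% = enzyme reaction without inhibitor and -100% = no enzyme wells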
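Sfp 15 nM + cpd, 15 min RT; start w/ rhodamine-CoA 5 uM, BHQ-2-YbbR 12.5 uM (final); 50 mM Hepes pH 7.6, 10 mM MgCl2, 0.01% NP-40, 0.01% BSA; read 525/598 nm at 0 and 30 min.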
12-LOX inh: ALOX12 (human) lipoxygenase inhibition | P18054 | Potency, µM (series often up to 108 µM), for the others: top-dose activity change, negative = inhibition, most hits filed as inhibitors | 580,000 compounds, 1.1% hits | purified 12hLO, xylenol orange hydroperoxide absorbance; note: potency is the fitted concentration of half-maximal effect
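Hydroperoxide product was detected by ferrous iron/xylenol orange as the 573 to 405 nm absorbance ratio. Arachidonic acid at 40 uM (final) was turned over for 30 min at room temperature by 150 nM human 12hLO, pH 7.0 Hepes buffer, after 15 min compound preincubation.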
VDR inh: blocks the human vitamin D receptor | P11473 | VDR-SRC2-3 peptide fluorescence polarization, 2 h | Potency, µM, for inactives: max response, negative = inhibition, usual class: inhibitors | 400,000 compounds, 0.93% hits | AID 504847; note: potency is the fitted concentration of half-maximal effect
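Measured by FP: displacement of SRC2-3 coactivator peptide from VDR by library compounds, following a two-hour ambient incubation.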
Sfp PPTase conf: Sfp phosphopantetheinyl transferase inhibition, confirmation. Sfp PPTase enzymatic assay, qHTS titration. shares compounds with Sfp inh. 380 compounds, 79% hits. Potency, µM (titrated, usually from 114 µM), without a hit: at the top dose activity change, negative = inhibition, most hits filed as inhibitors;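 note: potency is the fitted concentration of half-maximal effect; plate controls were uninhibited Sfp reaction for no effect and no enzyme control for full effect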
Sfp gel assay: Inhibits Bacillus subtilis Sfp phosphopantetheinyl transferase; shares compounds with Sfp inh; purified Sfp, gel-based phosphopantetheinylation read-out; Potency, µM, actives largely listed as inhibitors; 210 compounds, 20% hits;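 active = potency below 100 µM; inconclusive = dose-dependent response but potency above 100 µM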;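 note: band intensities scaled against SCH202676 control wells before curve fitting; potency is an IC50 for inhibitors of Sfp transfer activity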
* = called active by the depositor; i = inactive; ? = inconclusive; . = not tested or not shown; ! = not confirmed by another sample; [ ] = remark or other dose. Unless noted, calls come from the whole dose curve; as a rule, active = well fitted curve in the direction sought with a large enough effect; inconclusive = small, poorly fitted or top-dose-only effect, or another doubt; inactive = no such curve, though single readings can be large; an effect the other way counts as inactive or inconclusive. Unless noted, % is set by controls: 0 for no effect and ±100 for the full control effect.

SMILES | PLK1 PBD inh | Sfp inh | 12-LOX inh | VDR inh | Sfp PPTase conf | Sfp gel assay
Cc1ccc(-c2nc3cnccn3c2Nc2c(C)cccc2C)o1 | ? | 0.501µM* | ? | ? | 4.18µM* | i
COc1cc2c(cc1NC(=S)NC(=O)/C=C/c1ccco1)oc1ccccc12 | -9.6% | 0.8% | ? | -2.4% | . | .
CCOC(=O)C1/C(=N\O)CC(C)(O)C(C(=O)OCC)C1c1ccc(OC)c(OC)c1 (stereo not given) | -7.1% | 7.0% | 1.2% | 17.3% | . | .
Cc1ccc(C(=O)N2O[C@]34C=C[C@]25C[C@@H](O)CC[C@]5(C)C3CC[C@]2(C)[C@@H]([C@H](C)/C=C/[C@H](C)C(C)C)CC[C@H]24)cc1 (stereo not given in full) | . | . | -7.4% | . | . | .
COc1ccccc1CC(Cc1nc2ccccc2[nH]1)c1nc2ccccc2[nH]1 (stereo not given) | -2.6% | 5.01µM* | 13.4% | 18.3% | 16.7µM* | .
Cn1c(SCc2ccc(Cl)cc2)nnc1-c1ccc2nonc2c1 | -4.8% | 19.6% | 0.0% | -9.7% | . | .
COc1ccccc1N1CCN(C(=O)c2oc3cc(C)cc(C)c3c2C)CC1 | 1.2% | 2µM* | -3.2% | 1.7% | 46.9µM* | i
O=C(CSc1nc2ccccc2o1)N1CCCC1C1CCCCC1 (stereo not given) | . | . | 24.0% | . | . | .
CCCCS(=O)(=O)Nc1ccc(C)cn1 | 21.2µM* | 39.8µM* | ? | ? | 46.9µM* | i
O=C(CSc1nnc(SCC(=O)c2ccco2)s1)c1ccco1 | 16.8µM* | 14.1µM* | ? | -13.1% | 46.9µM* | ?
CCOC(=O)C[n+]1c(C)sc2ccc(OC)cc21 | 26.7µM* | 1µM* | . | ? | 6.63µM* | i
O=C(CC[C@@H]1CNC(=O)[C@@H]2C[C@H](NCc3ccc(F)cc3)CN12)NCc1ccccc1 | . | . | 84.6%[176 µM] | . | . | .
Clc1ccc(-c2ncc3ccccn23)cc1 | -10.2% | 4.8% | ? | 0.5% | . | .
S=C(Nc1cccc(Cl)c1)Nc1cccc2cnccc12 | 26.7µM* | 1.41µM* | . | 70.8µM* | 13.2µM* | ?
O=C1NC(c2ccccc2O)Nc2ccccc21 (stereo not given) | -3.9% | 5.9% | -4.7% | 1.2% | . | .
COc1ccccc1C1=Nn2c(COc3ccccc3)nnc2SC1 | . | 14.1µM* | . | . | 10.5µM* | .
C=C1C(=O)[C@]23[C@H](O)[C@H]1CC[C@H]2[C@@]12COC3(O)[C@H](O)[C@@H]1C(C)(C)CC[C@@H]2O | . | 12.6µM* | . | 7.08µM* | 26.4µM* | ?
CC1=C(C(N)=O)N2C(=O)[C@@H](NC(=O)Cc3ccccc3)C2SC1 (stereo not given in full) | . | 25.1µM* | ? | -13.6% | 4.49µM* | 0.92µM*
O=C(O)c1ccc(-n2c(=O)c3ccccc3c3ccccc3c2=O)cc1 | ? | 7.94µM* | -16.7% | ? | 74.4µM* | ?
Cc1ccc(Nc2nc(-c3sc(NC(=O)c4ccco4)nc3C)cs2)cc1 | -6.7% | 15.8µM* | -18.9% | -6.4% | 52.7µM* | ?
COc1ccccc1C(=O)N1CCC2(CC1)CC(N1CCN(C)CC1)CCO2 (stereo not given) | . | . | 35.2% | . | . | .
O=C1NC(c2ccccc2)(C(F)(F)F)SC2=CCCCCN12 (stereo not given) | -4.9% | 20µM* | 0.0%[57.4 µM] | -2.2% | 46.9µM* | i
C=CC1=C(C(=O)O)N2C(=O)[C@@H](NC(=O)C(N=O)c3csc(N)n3)[C@H]2SC1 (stereo not given in full) | . | 31.6µM* | . | 44.7µM* | 41.8µM* | 55.6µM*
CC(=O)O[C@@]12CO[C@@H]1C[C@H](O)[C@@]1(C)C(=O)[C@H](O)C3=C(C)[C@@H](OC(=O)C(O)[C@@H](NC(=O)OC(C)(C)C)c4ccccc4)C[C@@](O)([C@@H](OC(=O)c4ccccc4)[C@H]21)C3(C)C (stereo not given in full) | . | 6.31µM* | . | -8.9% | 14.8µM* | i
COC(=O)Oc1nsnc1N1CCOCC1 | 2.67µM* | 12.6µM* | ? | -90.7% | 10.5µM* | .
SMILES | PLK1 PBD inh | Sfp inh | 12-LOX inh | VDR inh | Sfp PPTase conf | Sfp gel assay
Cc1ccc(-c2ccc(OC(=O)c3cnc(C)cn3)cc2)cc1 | . | . | -21.0% | . | . | .
Cc1cc(Br)c(NC(=O)CN2CCCC2)c(Br)c1 | -6.7% | 13.3% | 5.0% | 2.6% | . | .
Cc1ccc(-n2c(Cc3cccn3C)nnc2SCC(=O)NCc2ccco2)cc1 | -12.6% | 6.31µM* | -13.1% | 8.9% | ? | i
C=CCN1CCc2nc(N)sc2CC1 | -21.8% | 56.2µM*! | ? | ? | 59.1µM* | ?
CCN(CC)c1ccc(/C=C/c2nc3ccccc3s2)cc1 | . | 17.8µM* | . | . | 33.2µM* | i
O=C(NCC(c1cccs1)S(=O)(=O)c1cccs1)c1ccc(F)c(F)c1 (stereo not given) | . | . | 0.0% | 2.7% | . | .
O=C1Nc2ccccc2CC12CCCCN2[S+](=O)([O-])c1cccs1 (stereo not given) | . | . | -8.6% | . | . | .
Cc1nn(-c2ccccc2)c2nc(-c3ccco3)cc(C(=O)O)c12 | ? | 12.6µM* | ? | 0.9% | 21µM* | ?
CCOC(=O)c1c(NS(=O)(=O)c2cccc(OC)c2)sc2c1CCC2 | ? | 2.82µM* | -13.1% | -1.9% | 26.4µM* | .
CN1CCN(C(c2cccnc2)c2ccc3cccnc3c2O)CC1 (stereo not given) | 18.9µM* | 2.82µM* | . | -20.4% | 41.8µM* | .
NC(=O)CSc1nc2scc(-c3ccco3)c2c(=O)n1-c1ccccc1 | -20.7% | 6.31µM* | ? | 79.4µM* | 14.8µM* | .
O=C(CSc1ncnc2sc3c(c12)CCCCC3)NCc1ccco1 | -10.3% | 14.1µM* | 6.2% | -13.7% | 52.7µM* | .
Cc1ccc2c(c1)Cc1cc3cccc(C)c3nc1-2 | . | . | -26.4% | . | . | .
Cc1noc(C)c1CC(=O)NC1CCc2nnc(C)n2CC1 (stereo not given) | . | . | 17.1% | . | . | .
O=C(O)Cc1ccc(NC(=O)Nc2ccc(Br)cc2)cc1 | -1.9% | 39.8µM* | -12.4% | 5.0% | ? | .
Brc1ccccc1/C=N/Nc1ccccn1 | -6.4% | 16.1% | 51.1% | 10.9% | . | .
c1ccc(OCc2nnc3n2N=C(c2ccccc2)CS3)cc1 | 7.52µM* | 15.8µM* | ? | ? | 16.7µM* | .
O=C1N=C(N2CCOCC2)S/C1=C\c1ccccc1OS(=O)(=O)c1ccccc1 | -10.8% | 26.0% | ? | -9.5% | . | .
O=C(C[C@H]1C/C=C\CC[C@@H](Cc2ccc(F)cc2)C(=O)OCCNC1=O)NCCO | 2.2% | . | -0.4% | -11.3% | . | .
N#CCSc1nc2c(cc1C#N)CCCC2 | -12.8% | ? | 1.7% | -18.1% | . | .
CC(=O)N1CCN(c2ccc(NCc3ccc4c(c3)OCO4)cc2)CC1 | -5.2% | 15.8µM* | -12.5% | ? | 21µM* | i
O=C(NCC1(N2CCOCC2)CCCCC1)c1cnn(-c2nccc(-c3cccs3)n2)c1C1CC1 | . | . | -2.5% | . | . | .
